# Pol eta inh-1: qHTS for Inhibitors of Polymerase Eta | DNA polymerase eta (Homo sapiens), Q9Y253 | recombinant Pol eta, fluorescent DNA replication assay | Potency, µM (series often up to 114 µM), inactives show at the highest dose activity change, negative = inhibition, most hits filed as inhibitors | 390,000 tested, 1.2% active | AID 588591, 2011; note: % is set by controls: 0 for no effect and ±100 for the full control effect
# Target sequence (Q9Y253 whole entry, looked up): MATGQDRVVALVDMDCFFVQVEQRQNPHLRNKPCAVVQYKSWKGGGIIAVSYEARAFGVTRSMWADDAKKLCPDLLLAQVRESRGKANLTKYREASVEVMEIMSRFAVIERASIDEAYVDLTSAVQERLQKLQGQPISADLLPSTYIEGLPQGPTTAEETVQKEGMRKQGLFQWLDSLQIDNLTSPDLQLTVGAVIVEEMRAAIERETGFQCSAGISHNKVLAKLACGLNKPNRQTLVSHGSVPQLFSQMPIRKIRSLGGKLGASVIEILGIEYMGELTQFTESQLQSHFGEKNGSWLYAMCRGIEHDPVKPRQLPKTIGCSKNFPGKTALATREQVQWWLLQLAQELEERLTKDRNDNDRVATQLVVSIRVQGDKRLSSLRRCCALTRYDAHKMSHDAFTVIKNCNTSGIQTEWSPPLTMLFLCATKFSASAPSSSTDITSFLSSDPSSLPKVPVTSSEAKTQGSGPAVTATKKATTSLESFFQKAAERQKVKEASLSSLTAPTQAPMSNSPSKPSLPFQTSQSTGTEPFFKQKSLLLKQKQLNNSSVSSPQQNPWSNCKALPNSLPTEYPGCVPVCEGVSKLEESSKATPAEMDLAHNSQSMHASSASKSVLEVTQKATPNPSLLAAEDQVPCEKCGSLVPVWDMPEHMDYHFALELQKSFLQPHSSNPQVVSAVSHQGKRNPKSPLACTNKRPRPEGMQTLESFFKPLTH
#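 Pol eta at 10 nM preincubated with compounds 15 min at room temperature; reaction started with fluorescent substrate (50 nM final) and read kinetically at 0 and 10 min.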
# GLS inh: qHTS for Inhibitors of Glutaminase (GLS). Glutaminase kidney isoform, mitochondrial (Homo sapiens), O94925. GLS enzymatic activity, qHTS titration. Potency, µM (doses to about 45.5 µM), for the others: at the highest dose activity change, negative = inhibition, usual class: inhibitors. 410,000 tested, 0.21% active; note: % is set by controls: 0 for no effect and ±100 for the full control effect
#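 hKGA; 45 mM KH2PO4 pH 8.2 + 0.02% Tween-20; cpd via pin tool; 1 mM Gln soln; GluOx/HRP/Amplex Red; RT 30 min; fluor. t0 & final.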
# Pol iota inh: qHTS for Inhibitors of Polymerase Iota; AID 588590, 2011; 390,000 tested, 1% active; Pol iota fluorescent replication assay, 10 min; Potency, µM (highest dose often 115 µM), for the others: at the highest dose activity, negative = inhibition, hits mostly inhibitors
#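 Pol iota at 10 nM preincubated 15 min with compounds at room temperature; reaction started with fluorescent substrate, 50 nM final. Fluorescence read kinetically at 0 and 10 min; buffer-only wells as negative control.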
# APE1 inh-1: qHTS Assay for Inhibitors of the Human Apurinic/apyrimidinic Endonuclease 1 (APE1) | recombinant APE1, TAMRA/BHQ-2 abasic DNA cleavage fluorescence | Potency, µM (highest dose often 65.8 µM), inactives show top-dose activity change, negative = inhibition, actives largely listed as inhibitors | 350,000 tested, 0.35% active;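 note: plate controls were vehicle for no effect and reference inhibitor for full effect; nearly all actives have a fitted effect of over 55% in size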
#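 Substrate: short duplex with […] THF abasic site, 5'-TAMRA and 3'-BHQ-2, 50 nM final. APE1 at 0.75 nM, preincubated 15 min RT with compound. Fluorescence increase from first to third read measured activity.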
# Pol beta inh: qHTS Assay for Inhibitors of DNA Polymerase Beta | Pol beta primer extension/strand displacement, fluorescence kinetic | Potency, µM (highest dose often 114 µM), inactives show at the highest dose activity change, negative = inhibition, actives largely listed as inhibitors | 340,000 tested, 1.3% active; note: % is set by controls: 0 for no effect and ±100 for the full control effect
#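 Values derive from four-parameter Hill fits of normalized kinetic data: reads at 0 and 10 min following addition of 50 nM substrate to 10 nM Pol beta preincubated 15 min with compound.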
# Pol kappa inh-1: qHTS for Inhibitors of Polymerase Kappa; DNA polymerase kappa (Homo sapiens), Q9UBT6; purified Pol kappa, fluorescent DNA synthesis assay, 10 min; Potency, µM (doses to about 107 µM), for inactives: at the top dose activity, negative = inhibition, usual class: inhibitors; 400,000 tested, 0.53% active; AID 588579, 2011; note: % is set by controls: 0 for no effect and ±100 for the full control effect
#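 10 nM Pol kappa was preincubated with compounds for 15 min at room temperature. Reaction started with 50 nM (final) substrate. Fluorescence read kinetically at 0 and 10 min.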
# DNA dye displace: Counterscreen for APE1 Inhibitors: Fluorescent Dye Displacement Assay; shares compounds with APE1 inh-1; AID 2564, 2010; DNA fluorescent dye displacement counterscreen, fluorescence; 480 tested, 7% active; Potency, µM (highest dose often 28.5 µM), inactives show at the highest dose activity change, negative = inhibition, most hits filed as inhibitors;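 note: loss of thiazole orange fluorescence as the dye is displaced from duplex DNA; 0% = ThO with dsDNA and no compound and -100% = ThO without dsDNA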
# Endo IV inh: Counterscreen for APE1 Inhibitors: qHTS Assay for Inhibitors of Endonuclease IV; shares compounds with APE1 inh-1; E. coli Endo IV, fluorogenic AP-site DNA cleavage; Potency, µM (highest dose often 27.1 µM), without a hit: at the highest dose activity change, negative = inhibition, usual class: inhibitors; 560 tested, 4% active; AID 2565, 2010;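 note: plate controls were uninhibited enzyme wells for no effect and no enzyme buffer wells for full effect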
# APE1 inh-2: Confirmation qHTS Assay for Inhibitors of the Human Apurinic/apyrimidinic Endonuclease 1 (APE1). Potency, µM (doses to about 57.1 µM), for the others: at the top dose activity change, negative = inhibition, most hits filed as inhibitors. 750 tested, 44% active. shares compounds with APE1 inh-1. purified APE1, fluorogenic abasic-site DNA cleavage; note: % is set by controls: 0 for no effect and ±100 for the full control effect; nearly all actives have a fitted effect of over 30% in size
# APE1 FP inh: qHTS FP-Based Assay for Inhibitors of the Human Apurinic/apyrimidinic Endonuclease 1 (APE1) | shares compounds with APE1 inh-1 | APE1 binding to TAMRA-labelled double-stranded DNA, fluorescence polarization displacement | Potency, µM (highest dose often 28.5 µM), for inactives: at the highest dose activity, negative = inhibition, usual class: inhibitors | 480 tested, 7% active | AID 2573, 2010; note: % is set by controls: 0 for no effect and ±100 for the full control effect
# PGK validate: qHTS for inhibitors of Phosphogylcerate Kinase: Hit Validation Screen | AID 686980, 2013 | 500 tested, 79% active | TbPGK coupled GAPDH assay, Kinase-Glo luminescence | shares compounds with Pol kappa inh-1 | Potency, µM (highest dose often 57.5 µM), without a hit: at the top dose activity change, negative = inhibition, usual class: inhibitors; note: % is set by controls: 0 for no effect and ±100 for the full control effect; nearly all actives have a fitted effect of over 65% in size
# Pol iota confirm: qHTS for Inhibitors of Polymerase Iota: Confirmatory Assay for Cherry-picked Compounds; shares compounds with Pol kappa inh-1; 1,500 tested, 77% active; Potency, µM, most hits filed as inhibitors; AID 720496, 2013; Pol iota primer extension, TAMRA/BHQ fluorescence
# Pol kappa inh-2: qHTS for Inhibitors of Polymerase Kappa: Confirmatory Assay for Cherry-picked Compounds; shares compounds with Pol eta inh-1; purified Pol-kappa, fluorescent strand-displacement substrate; Potency, µM, actives largely listed as inhibitors; 920 tested, 76% active; AID 720501, 2013
# Pol eta inh-2: qHTS for Inhibitors of Polymerase Eta: Confirmatory Assay for Cherry-picked Compounds; shares compounds with Pol eta inh-1; Pol eta primer extension, TAMRA/BHQ fluorescence, 10 min; Potency, µM, hits mostly inhibitors; 2,600 tested, 64% active; AID 720502, 2013
# Starred values were filed as active, the others as inactive; ? = inconclusive; nt = no result given; ! = repeats disagree; [ ] = dose if it differs, or a comment. Compounds with a hit are over-represented: about 2.4% of the library has one in this group of screens. Calls come from the whole dose curve; as a rule, active = well fitted curve in the direction sought with a large enough effect; inconclusive = small, poorly fitted or top-dose-only effect, or another doubt; inactive = no such curve, though single readings can be large; an effect the other way counts as inactive or inconclusive. Potency is the fitted concentration of half-maximal effect.
SMILES,Pol eta inh-1,GLS inh,Pol iota inh,APE1 inh-1,Pol beta inh,Pol kappa inh-1,DNA dye displace,Endo IV inh,APE1 inh-2,APE1 FP inh,Pol iota confirm,Pol eta inh-2,others
COc1ccc(N2Cc3cccc(C(=O)N4CCN(C(=O)c5ccco5)CC4)c3C2=O)cc1,5.6µM*,18µM*,?,11µM*,10µM*,?,nt,nt,28µM*,nt,38*,60*,Pol kappa inh-2=42*
NC1=NC(=O)/C(=C\c2ccco2)S1,18µM*,186%,?,22µM*,?,40µM*,?,5%,?,-4%,17*,27*,Pol kappa inh-2=12*
Cc1cc(/C=C(/C#N)c2nc3ccccc3[nH]2)c(C)n1-c1cc(C(=O)O)cc(C(=O)O)c1,4µM*,18µM*,?,?,14µM*,40µM*,31%,4%,?,?,38*,17*,
O=C(COc1ccccc1C(=O)N/N=C\c1ccc(O)c(O)c1)N/N=C/c1ccc(O)c(O)c1,-98%,-4%,-103%,2.8µM*,0.28µM*,0.71µM*,6.3µM*,29%,2µM*,?,0.42*,0.34*,PGK validate=0.29µM*
O=C(O)CCCN1C(=O)/C(=C\c2ccco2)SC1=S,20µM*,?,7.1µM*,20µM*,20µM*,11µM*,-4%,69%,?,-1%,nt,48*,Pol kappa inh-2=42*
CN(C)C(=O)C1C2NC(=S)N(c3ccc(Cl)cc3)C1(C)Oc1ccc(Cl)cc12 (stereo unspecified),-2%,-6%,123%,1%,2%,-18%,nt,nt,nt,nt,nt,nt,
O=C(O)CSc1cc(C(=O)c2ccccc2O)cn2c(=O)c3c4c(sc3nc12)CCCC4,?,7%,?,?,?,45µM*,-18%,?,4µM*,?,27*,?,
N#CC(C#N)=Cc1cccn1-c1ccc(C(=O)O)cc1,10µM*,17%,18µM*,13µM*,5µM*,40µM*,5%,8%,35µM*,-17%,19*,27*,Pol kappa inh-2=17*
Cc1cc(/C=C2\C(=N)N3N=C(CC(=O)N4CCOCC4)SC3=NC2=O)c(C)n1Cc1ccccc1,-13%,4%,?,0%,1%,-35%,nt,nt,nt,nt,nt,nt,
CC(=O)c1ccc(N2CCN(C(C)C(=O)Nc3ccc4c(c3)OCCO4)CC2)cc1 (stereo unspecified),-10%,4%,-9%,22%,nt,-10%,nt,nt,nt,nt,nt,nt,
O=C(N/N=C/c1c[nH]c2ccc(Br)cc12)c1ccncc1,?,2%,56µM*,-4%,?,-24%,nt,nt,-12%,nt,67*,nt,
O=C(CSc1nc2ccccc2[nH]1)NC1CCCC1,40µM*,22%,?,?,14µM*,?,nt,nt,40µM*,nt,nt,?,
O=C(O)c1cccc(-n2cccc2/C=C/[N+](=O)[O-])c1,2.8µM*,10µM*,?,4µM*,3.5µM*,14µM*,-4%,17%,4.5µM*,?,15*,5.4*,PGK validate=21µM*
CC(=O)NNC(=O)N1Cc2ccccc2Oc2ccc(Cl)cc21,-4%[57.1 µM],22%,-16%,2%,9%[57.1 µM],-6%[60.1 µM],nt,-9%[57.1 µM],-38%,nt,nt,nt,
CCOC(=O)C1(C)C=C(Nc2ccc(Br)cc2)C(=O)N1c1ccccc1 (stereo unspecified),-22%,-4%,20%,nt,14%,1%,nt,nt,nt,nt,nt,nt,
COc1ccc(C)cc1S(=O)(=O)NC1CCCC1,4%,9%,1%,14%,0%,-4%,nt,nt,nt,nt,nt,nt,
O=C1/C(=C/c2ccc([N+](=O)[O-])cc2)Oc2cc(O)ccc21,-24%,2%,132%,11%,-30%,-4%,nt,nt,nt,nt,nt,nt,
COc1ccc(-c2c3c(nc4sc(C(=O)Nc5ccc(Cl)cc5)c(N)c24)CC(C)(C)CC3=O)cc1,nt,-1%,-1%,nt,6%,-16%,nt,nt,nt,nt,nt,nt,
